According to ChEMBL document CHEMBL4513146, “CO-ADD screening of Karazin Kharkiv National University (Ukraine) compounds”:
Out of some 21,000 compounds screened, fewer than 10 showed an effect of 50% or more. These entries were drawn from the full list. Measured potencies and affinities stand elsewhere.

Tested on: Acinetobacter baumannii
Conditions: Concentration 32 ug.mL-1;; ASSAY_TEST Inhibition of Bacterial Growth; detection method Absorption (OD600); MEDIA CAMHB; plate type 384well; NBS; CORNING #3640; time 18 hr

Point of comparison: CCOc1ccc(C(=O)Cn2nc3n(CCC(C)C)c(=O)c4sccc4n3c2=O)cc1, Inhibition 1.79%. Against it:
- Cc1ccc(NC(=O)Cn2nc3c4c5c(sc4ncn3c2=O)CCCC5)c(Cl)c1 — lower, -9.66%
- COc1cccc(-n2ccn3c(SCC(=O)c4ccc(C)cc4)nnc3c2=O)c1 — lower, -4.26%
- COc1ccc(-c2cc3c4nn(CC(=O)Nc5cc(OC)cc(OC)c5)c(=O)n4ccn3n2)cc1 — lower, -11.34%
- CCc1nnc2c(S(=O)(=O)N(Cc3cccc(C)c3)c3cccc(Cl)c3)cccn12 — higher, 8.48%
- O=C(CSc1nnc2c(=O)n(-c3ccc(Br)cc3)ccn12)Nc1cc(F)ccc1F — lower, 0.45%
- CCOc1ccc(-n2ccn3c(SCC(=O)c4ccc(C)cc4)nnc3c2=O)cc1 — higher, 4.11%
- CCOc1ccc(NC(=O)Cn2nc3c(Oc4ccc(C)cc4)nccn3c2=O)cc1 — lower, 0.89%
- CCc1nnc2ccc(S(=O)(=O)N(Cc3ccc(OC)cc3)c3cccc(F)c3)cn12 — lower, -12.55%
- COc1ccc(NC(=O)Cn2nc3c4c5c(sc4ncn3c2=O)CCCC5)cc1 — lower, -5.35%
- COc1ccccc1NC(=O)Cn1nc2c3c4c(sc3ncn2c1=O)CCCC4 — lower, -5.75%
- O=C(CSc1nnc2c(=O)n(-c3cccc(F)c3)ccn12)Nc1ccc(Br)cc1 — higher, 3.4%
- COc1cccc(Oc2nccn3c(=O)n(CC(=O)Nc4ccc5c(c4)OCO5)nc23)c1 — lower, 0%
- Cc1ccc(-c2ccc3nn(CC(=O)Nc4ccc(C#N)cc4)c(=O)n3n2)cc1C — higher, 6.14%
- CCCc1nnc2c(=O)n(CC(=O)Nc3ccc(C(C)=O)cc3)c3ccccc3n12 — higher, 9.58%
- Cc1ccc(-c2cc3c4nnc(SCC(=O)Nc5ccc(C#N)cc5)n4ccn3n2)cc1 — lower, -8.65%
- CCOc1ccc(NC(=O)Cn2nc3c(Oc4cccc(OC)c4)nccn3c2=O)cc1 — higher, 5.77%
- Cc1ccc(F)cc1NC(=O)CSc1nc2ccccc2n2c(C)nnc12 — higher, 5.49%
- Cc1ccc(Oc2nccn3c(=O)n(CC(=O)Nc4ccc(C)cc4Br)nc23)cc1 — higher, 2.31%
- CCCCn1c(=O)c2sccc2n2c(=O)n(CC(=O)c3ccc(C)cc3C)nc12 — lower, -4.56%
- O=C(Cn1nc2nc(Nc3ccc(F)cc3)ccn2c1=O)Nc1cc(F)ccc1F — higher, 12.46%
